The nature of experiment [1]: qHTS for Inhibitors of the Functional Ribonucleoprotein Complex (vRNP) of Lassa (LASV) Arenavirus: LASV Primary Screen - GLuc reporter signal (AID 1347082; calls by dose curve; tested in HEK293 reporter line; also: series mostly up to about 57 µM; nearly all actives have a fitted effect of over 60% in size).
Experiment [2] is described as follows: qHTS for Inhibitors of the Functional Ribonucleoprotein Complex (vRNP) of Lassa (LASV) Arenavirus: Viability assay - alamar blue signal for LASV Primary Screen (AID 1347083; calls by dose curve; tested in HEK293 reporter line; also: series mostly up to about 57 µM; nearly all actives have a fitted effect of over 80% in size).
Experiment [3] in a line: qHTS for Inhibitors of the Functional Ribonucleoprotein Complex (vRNP) of Lymphocytic Choriomeningitis Arenaviruses (LCMV): Viability assay - alamar blue signal for LCMV Primary Screen (AID 1347085; calls by dose curve; tested in HEK293 reporter line; also: series mostly up to about 57 µM; nearly all actives have a fitted effect of over 80% in size).
Experiment [4] concerns the target Nucleoprotein (Lymphocytic choriomeningitis virus (strain Armstrong)) (UniProt P09992). The experiment is described as follows: qHTS for Inhibitors of the Functional Ribonucleoprotein Complex (vRNP) of Lymphocytic Choriomeningitis Arenaviruses (LCMV): LCMV Primary Screen - GLuc reporter signal (AID 1347086). Also: nearly all actives have a fitted effect of over 70% in size. Also: potency is read from the fitted curve at half-maximal effect. As to activity change, negative = inhibition: series mostly up to about 57 µM.

Inconclusive results are not listed. Unmarked numbers belong to inactive results. Active and inactive are the calls of the source. Unless noted, calls follow the shape of the full dose curve.
% is scaled to controls: 0 for no effect and ±100 for the full control effect.

Nucleoprotein (Lymphocytic choriomeningitis virus (strain Armstrong)), sequence (P09992 whole entry, looked up): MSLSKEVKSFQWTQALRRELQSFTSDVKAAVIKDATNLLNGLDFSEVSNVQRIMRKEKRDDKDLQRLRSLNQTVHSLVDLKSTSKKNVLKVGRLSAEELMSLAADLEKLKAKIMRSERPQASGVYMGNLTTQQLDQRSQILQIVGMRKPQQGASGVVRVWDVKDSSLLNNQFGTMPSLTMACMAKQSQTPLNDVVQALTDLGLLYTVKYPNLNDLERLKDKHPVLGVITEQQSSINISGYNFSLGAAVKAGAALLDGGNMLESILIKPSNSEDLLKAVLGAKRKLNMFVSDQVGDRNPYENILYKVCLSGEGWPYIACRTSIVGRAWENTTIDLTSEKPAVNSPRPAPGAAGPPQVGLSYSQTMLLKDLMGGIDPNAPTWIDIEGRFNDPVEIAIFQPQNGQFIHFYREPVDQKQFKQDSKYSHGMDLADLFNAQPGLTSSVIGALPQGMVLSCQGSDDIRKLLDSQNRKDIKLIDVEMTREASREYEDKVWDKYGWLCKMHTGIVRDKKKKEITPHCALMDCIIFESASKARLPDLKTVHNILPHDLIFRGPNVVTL

In the case of `CC(C)(O)[C@@H]1CC(=O)[C@]2(C)[C@H](CC[C@@]3(C)[C@H](c4ccoc4)OC(=O)[C@H]4O[C@]432)[C@@]1(C)/C=C\C(=O)O`, the Potency entry in experiment [1], in experiment [2], in experiment [3] and in experiment [4] was “inactive” in each case.
As to `C=C[C@@H]1CN2CC[C@@H]1C[C@H]2[C@H](O)c1ccnc2ccc(OC)cc12`, the Potency entry in experiment [1], in experiment [2], in experiment [3] and in experiment [4] was “inactive” each time.
`CCCCCc1c2c(cc(O)c1C(=O)O)OC(=O)c1cc(C(=O)CCCC)c(OC)cc1O2`: the Potency entry in experiment [1], in experiment [2], in experiment [3] and in experiment [4] was “inactive” throughout.
Consider `CC(C)NC(=O)NCCCCCCS(C)=O` (stereo not given), for which the Potency entry in experiment [1], in experiment [2], in experiment [3] and in experiment [4] was “inactive” throughout.
As for `C[C@@H]1CC[C@]2(C(=O)O[C@@H]3O[C@H](CO)[C@@H](O)[C@H](O)[C@H]3O)CC[C@]3(C)C(=CCC4[C@@]5(C)C[C@@H](O)[C@H](O)[C@@](C)(C(=O)O[C@@H]6[C@H](O)C[C@@]7(C)C(CC[C@]8(C)C7CC=C7[C@H]9[C@](C(=O)O[C@@H]%10O[C@H](CO)[C@@H](O)[C@H](O)[C@H]%10O)(CC[C@@H](C)[C@@]9(C)O)CC[C@]78C)[C@@]6(CO)C(=O)O)C5CC[C@]43C)[C@@H]2[C@]1(C)O` (stereo not given in full), the Potency entry in experiment [1], in experiment [2], in experiment [3] and in experiment [4] was “inactive” each time.
In the case of `CCCCCCCCOC(C)=O`, the Potency result in experiment [1], in experiment [2], in experiment [3] and in experiment [4] was “inactive” each time.
Consider `CO[C@H]1[C@@H](OC)CC(OC2OC(CO)C(O)C(O)C2O)/C(=C\C#N)[C@@H]1O` (stereo not given in full), for which the Potency result in experiment [1], in experiment [2], in experiment [3] and in experiment [4] was “inactive” in each case.
As for `C/C=C(/C)C(=O)OC(C)(C)[C@@H]1Cc2c(ccc3ccc(=O)oc23)O1`, the Potency result in experiment [1], in experiment [2], in experiment [3] and in experiment [4] was “inactive” throughout.
As for `COc1cc2c(cc1OC)[C@@H]1Cc3cc4c(cc3[C@H](C2)N1C)OCO4`, the Potency result in experiment [1], in experiment [2], in experiment [3] and in experiment [4] was “inactive” each time.
As to `C[C@H](CCC(=O)NCC(=O)O)[C@H]1CC[C@H]2[C@@H]3[C@H](O)C[C@@H]4C[C@H](O)CC[C@]4(C)[C@H]3C[C@H](O)[C@]12C`, the Potency result in experiment [1], in experiment [2], in experiment [3] and in experiment [4] was “inactive” throughout.
For `CC(C)CNC(=O)/C=C/C=C/CCCCCC/C=C/c1ccc2c(c1)OCO2`, the Potency entry in experiment [1], in experiment [2], in experiment [3] and in experiment [4] was “inactive” throughout.
For `COc1ccc(C=CC(=O)c2ccc(OC)c(OC)c2O)cc1OC`, the Potency result in experiment [1], in experiment [2], in experiment [3] and in experiment [4] was “inactive” throughout.
With `C=C[C@](C)(O)CC[C@@H]1[C@@]2(C)CCCC(C)(C)[C@@H]2CC[C@@]1(C)O`, the Potency result in experiment [1], in experiment [2], in experiment [3] and in experiment [4] was “inactive” each time.
On to `Cc1c(O)ccoc1=O`, for which the Potency entry in experiment [1], in experiment [2], in experiment [3] and in experiment [4] was “inactive” in each case.
Turning to `COc1c2c(cc3oc(C)cc(=O)c13)OC(C(C)(C)OC1OC(CO)C(O)C(O)C1O)C2` (stereo not given), the Potency result in experiment [1], in experiment [2], in experiment [3] and in experiment [4] was “inactive” each time.
For the compound `O=C(/C=C/c1ccccc1)OCCc1ccccc1`, the Potency result in experiment [1], in experiment [2], in experiment [3] and in experiment [4] was “inactive” each time.
Regarding `c1cnc2c(-c3nccc4c3[nH]c3ccccc34)cccc2c1`, the Potency entry in experiment [1], in experiment [2], in experiment [3] and in experiment [4] was “inactive” in each case.
Turning to `CCCCC/C=C\C/C=C\C=C\[C@@H](O)C/C=C\CCCC(=O)O`, the activity change, negative = inhibition in experiment [1] is -0.303% [at 0.757 µM]; in experiment [4] it was 14.7% [at 0.757 µM]. In addition, the activity change, negative = reduced viability in experiment [2] was 9.41% [at 0.757 µM]. The activity change, negative = lower viability in experiment [3] was 16.7% [at 0.757 µM].
In the case of `COC(=O)c1ccccc1-n1c(C)nc2ccccc2c1=O`, the Potency entry in experiment [1], in experiment [2], in experiment [3] and in experiment [4] was “inactive” each time.
For the compound `O=C1c2ccccc2-n2c1nc1ccccc1c2=O`, the Potency entry in experiment [1], in experiment [2] and in experiment [3] was “inactive” each time. Also, in experiment [4], the Potency is 447 nM (active).
Consider `COc1cc(OC)c2ccc(=O)oc2c1`, for which the Potency result in experiment [1], in experiment [2], in experiment [3] and in experiment [4] was “inactive” in each case.
Turning to `CC(C)CCCC(C)CCO` (stereo not given), the Potency entry in experiment [1], in experiment [2], in experiment [3] and in experiment [4] was “inactive” in each case.
Take `CCCC(=O)OCc1ccccc1`: the Potency entry in experiment [1], in experiment [2], in experiment [3] and in experiment [4] was “inactive” each time.
`COC1=C(C)C(O)=C(C(=O)/C=C/c2ccccc2)C(=O)C1(C)C`: the Potency entry in experiment [1], in experiment [2], in experiment [3] and in experiment [4] was “inactive” in each case.
As for `CCCCCC1C(=O)CCC1CC(=O)OC` (stereo not given), the Potency result in experiment [1], in experiment [2], in experiment [3] and in experiment [4] was “inactive” in each case.
On to `CCCCC(C=O)NC(=O)C(CC(C)C)NC(=O)OCc1ccccc1` (stereo not given), for which the Potency entry in experiment [1], in experiment [2], in experiment [3] and in experiment [4] was “inactive” throughout.
With `COc1ccc(CNC(=S)NCc2ccc(OC)cc2)cc1`, the Potency result in experiment [1], in experiment [2], in experiment [3] and in experiment [4] was “inactive” throughout.
As for `ON=Cc1ccnc2ccccc12`, the Potency entry in experiment [1], in experiment [2], in experiment [3] and in experiment [4] was “inactive” throughout.
As for `CO[C@H]1/C=C\O[C@@]2(C)Oc3c(C)c(O)c4c(O)c(c5c(nc6cc(C)ccn65)c4c3C2=O)NC(=O)C(C)=CC=C[C@H](C)[C@H](O)[C@@H](C)[C@@H](O)[C@@H](C)[C@H](OC(C)=O)[C@H]1C`, the Potency entry in experiment [1], in experiment [2], in experiment [3] and in experiment [4] was “inactive” throughout.
Consider `O=C(O)c1ccccc1Cc1ccccc1`, for which the Potency result in experiment [1], in experiment [2], in experiment [3] and in experiment [4] was “inactive” in each case.
